# SW480 rereplic: DNA re-replication induction in SW480 cells | SW480 DNA re-replication, Hoechst DNA content imaging, 48 h | Potency, µM (titrated, usually from 46.1 µM), inactives show top-dose re-replication activation, hits mostly activators | 1.8% of 340,000 active; also: potency is read from the fitted curve at half-maximal effect; % of control where 0% means no effect; nearly all actives have a fitted effect of over 55% in size
#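 DNA re-replication was detected as more nuclei of elevated Hoechst intensity after 48 hr exposure to compound (23 nL pinned per well of 250 cells).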
# IL-1B inflam inh: blocks inflammasome-driven IL-1 beta release; THP-1 LPS/ATP IL-1B secretion, AlphaLISA, 16 h; stronger effect = lower value; activity change, % at 57.5 µM; 4.7% of 360,000 active; AID 743279; in the data active = activity change below about -50%; inconclusive = mostly about -30% to -49%; also: % is scaled to controls: 0 for no effect and ±100 for the full control effect
#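 THP-1 cells pretreated 1 hr with compounds (up to 57.5 uM final), then stimulated with LPS (250 ng/mL final) plus ATP (1.25 mM final); secreted IL-1B measured by AlphaLISA after 16 hr, decreased signal indicating inhibition.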
# KB-V1 MDR tox: KB-V1 MDR subline cytotoxicity. KB-V1 MDR cells viability, CellTiter-Glo, 72 h. Potency, µM (highest dose often 46.1 µM), most hits filed as cytotoxic. 3.4% of 400,000 active; also: potency is read from the fitted curve at half-maximal effect; % is scaled to controls: 0 for no effect and ±100 for the full control effect; nearly all actives have a fitted effect of over 60% in size
#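 Drug-selected KB-V1 cells, grown in DMEM lacking phenol red with 10% FBS, receive compound titrations; after three days at 37 degrees C, surviving cell ATP is quantified by CellTiter-Glo luminescence and responses normalized and curve-fitted.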
# KB-3-1 tox: KB-3-1 parental cell cytotoxicity. Potency, µM (series often up to 46.1 µM), usual class: cytotoxic. AID 1347075. KB-3-1 viability, CellTiter-Glo ATP luminescence, 72 h. 1.4% of 400,000 active; also: potency is read from the fitted curve at half-maximal effect; % is scaled to controls: 0 for no effect and ±100 for the full control effect; nearly all actives have a fitted effect of over 60% in size
#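 72 h, 37 °C compound treatment of KB-3-1 parental cells; CellTiter-Glo added, 10 min, luminescence read. Data corrected against DMSO-only plates and normalized before curve fitting.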
# MCF10A rereplic: DNA re-replication induction in MCF 10a cells; MCF 10A DNA re-replication, Hoechst nuclear intensity, 48 h; Potency, µM (doses to about 46.1 µM), for the others: top-dose activity, positive = re-replication, hits mostly activators; 2.9% of 350,000 active; AID 624296; also: potency is read from the fitted curve at half-maximal effect; % of control where 0% means no effect; nearly all actives have a fitted effect of over 50% in size
# An asterisk follows results filed as active; i = inactive; ? = inconclusive; . = no result shown; [ ] = another dose, or the depositor's remark. The list is not random: actives were taken first. Their share in the collection is about 9.9%. Unless noted, calls follow the shape of the dose curve; as a rule, active = well fitted curve in the direction sought with a large enough effect; inconclusive = small, poorly fitted or top-dose-only effect, or another doubt; inactive = no such curve, though single readings can be large; an effect the other way counts as inactive or inconclusive.
SMILES,SW480 rereplic,IL-1B inflam inh,KB-V1 MDR tox,KB-3-1 tox,MCF10A rereplic
CCCC(=O)NC(c1ccc(C)cc1)c1ccc2cccnc2c1O (stereo not drawn),?,184,3.7µM*,?,21µM*
CCCCCC(=O)N1C[C@H](n2cc(COC(=O)c3ccccc3)nn2)[C@@H](O)C[C@@H]1c1ccc(OC)cc1,.,-4,i,i,.
CCOc1ccc(NC(=O)c2nc(S(=O)(=O)Cc3ccccc3C)ncc2Cl)cc1,.,.,i,?,.
O=S(=O)(Nc1nc2ccccc2nc1NCc1ccco1)c1ccc(Cl)cc1,-3%[9.22 µM],26,?,?,?
CCOc1cc(-c2nc(-c3ccc(-c4ccc(C)cc4)nc3OC)no2)cc(OCC)c1OCC,.,.,i,i,.
COc1ccc(Cl)cc1NS(=O)(=O)c1cc(-c2cc(C)no2)ccc1C,.,.,3.7µM*,13µM*,.
CCOc1ccccc1NC(=O)C1CC(=O)n2ncnc2N1 (stereo not drawn),0%,-10,i,?,22%
CCOC(=O)CCc1c(C)n[nH]c1C,-8%,13,i,i,-2%
O=C(NCCC1=CCCCC1)C1CCCN(S(=O)(=O)c2ccccc2)C1 (stereo not drawn),21%,-14,9.2µM*,i,?
COc1ccc(-c2c(C#N)c(SCC(=O)Nc3ccc(C)cc3)nc(C)c2C(=O)Nc2ccccc2)cc1,.,.,i,i,.
O=C(Nc1ccc(-c2cn3ccccc3n2)cc1)c1cccs1,?,-93*,?,i,?
COCCNc1ncnc2c1[nH]c1ccccc12,-16%,19,i,i,6%
N#Cc1cc2c(nc1SCC(=O)O)CCCCC2,4%,17,i,i,2%
CCNC(=S)N1CCN(c2nc(CC)nc3sc4c(c23)CCCC4)CC1,-4%,-57*,i,?,?
CSCCC1NC(=S)N(Cc2ccccc2)C1=O (stereo not drawn),-11%,34,i,i,0%
CCC(=O)OCC(=O)C1(OC(=O)CC)[C@H](C)C[C@H]2[C@H]3[C@H]([C@@H](O)C[C@@]21C)[C@@]1(C)C=CC(=O)C=C1C[C@H]3Cl (stereo partly drawn),?,-51*,i,i,1%
CC1(C)CC(=O)c2c(O)c(-c3ccccc3)c(=O)n(-c3ccccc3)c2C1,-10%,12,13µM*,i,13%
CCOc1ccc(Nc2nnc(SCc3nc4ccccc4c(=O)[nH]3)s2)cc1,13%,66,i,i,10µM*
O=C(Nc1ccc(Cl)cc1)c1cc(S(=O)(=O)N2CCOCC2)cs1,-1%,?,9.2µM*,?,28%
Nc1nn(-c2ccccc2)c(N)c1N=Nc1cccc(F)c1,5.8µM*,15,?,5.8µM*,3.7µM*
O=C(NNC(=O)C12CC3CC(CC(C3)C1)C2)c1ccccn1,?,-97*,i,?,?
CCCS(=O)(=O)c1c(S(=O)(=O)CCC)c2cc(-c3ccncc3)ccn2c1C(=O)OC,18µM*,-69*,i,i,23µM*
Cc1cc(C(=O)Nc2ccc3c(c2)OCCO3)c(C)o1,1%,-8,i,i,-16%
COc1ccc(-c2nnc3ccc(SC(C(C)=O)C(C)=O)nn23)cc1OC,26%,16,i,i,?
O=C(Nc1cccc(Cl)c1)Nc1cccc(Cl)c1,2%,-21,?,i,?
SMILES,SW480 rereplic,IL-1B inflam inh,KB-V1 MDR tox,KB-3-1 tox,MCF10A rereplic
COc1ccc(C(=O)NCCc2cc3ccc(C)c(C)c3[nH]c2=O)cc1OC,6%,1,i,i,27%
Cc1c(-c2ccc(Br)cc2)[n+](=O)c2c(n1[O-])CCCC2,-7%,16,?,i,1%
COc1cccc(/C=N/NC(=O)c2cnccn2)c1O,5.2µM*,76,i,i,5%
Cc1nn(-c2ccccc2)c(Cl)c1CN(C(=O)CCl)c1cccc2ccccc12,?,-98*,?,18µM*,?
O=C(C1CCN(Cc2ccccc2O)CC1)N1CCN(Cc2ccc3c(c2)OCO3)CC1,-5%,-17,.,.,7%
CCc1[nH]nc2c1C(c1ccc(Br)s1)C(C#N)=C(N)O2 (stereo not drawn),?,-100*,i,?,?

# Screens from PubChem BioAssay.
